Results taken from PubChem BioAssay (NCI).
Compounds without any hit were thinned out: in the full panel of roughly 83,000, 20% have a hit.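 Results are percent growth after 48 hours of single-concentration exposure. 100 means growth as in untreated cells, lower positive values show inhibition; negative values down to -100 show cell death.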 Unmarked numbers belong to inactive results. Activity calls are given as the source filed them. How the source made its calls: active means growth percent below 10; inactive means the rest.

How the values were obtained:
Assay in all cases: NCI-60 one-dose screen, 48 h (100 = growth as untreated, 0 = no growth, -100 = all killed)
Conditions in all cases: 10 µM unless noted
[1] = test system: NCI-H23 lung
[2] = test system: NCI-H226 lung
[3] = test system: NCI-H322M lung
[4] = test system: HOP-62 NSCLC
[5] = test system: NCI-H460 lung
[6] = test system: HOP-92 NSCLC
[7] = test system: NCI-H522 lung
[8] = test system: A549/ATCC NSCLC
[9] = test system: 786-0 renal
[10] = test system: COLO 205 colon
[11] = test system: DU-145 prostate
[12] = test system: K-562 leukemia
[13] = test system: MALME-3M melanoma
[14] = test system: MDA-MB-231 breast
[15] = test system: RXF 393 renal
[16] = test system: SF-268 CNS
[17] = test system: SF-295 CNS
[18] = test system: SF-539 CNS
[19] = test system: UACC-257 melanoma
[20] = test system: M14 melanoma

| Structure (SMILES) | growth [1] | growth [2] | growth [3] | growth [4] | growth [5] | growth [6] | growth [7] | growth [8] | growth [9] | growth [10] | growth [11] | growth [12] | growth [13] | growth [14] | growth [15] | growth [16] | growth [17] | growth [18] | growth [19] | growth [20] |
| --- | --- | --- | --- | --- | --- | --- | --- | --- | --- | --- | --- | --- | --- | --- | --- | --- | --- | --- | --- | --- |
| COC12C=C/C(=C(/C(=O)OCc3cncnc3)C(=O)CCCCCCCCC3(OC)C=C/C(=C(/C(=O)OCc4cncnc4)C(=O)CCCCCCCC1)O3)O2 | -49.9% (active) | -78% (active) | -66% (active) | 9.7% (active) | -20.5% (active) | -59.7% (active) | -33.8% (active) | -7.89% (active) | -70.7% (active) | -30.5% (active) | -42.7% (active) | -16.8% (active) | -70.8% (active) | 5.88% (active) | -74.2% (active) | -10.6% (active) | -13.8% (active) | -27% (active) | -12.7% (active) | -12.3% (active) |
| N[C@@H]1CCC[C@H]1NCCCCN1C(=O)c2cccc3cc([N+](=O)[O-])cc(c23)C1=O | 39.3% | 11% | 41.2% | 31.7% | 6.71% (active) | 34.5% | 40.6% | 22.4% | 25% | 22.8% | 22.2% | 18.6% | 57.5% | 45.1% | 32.3% | 34.3% | 55.5% | 32.7% | 61.2% | 63.7% |
| c1cc(OCCN2CCCC2)ccc1CNc1ccc2nc(CCC3CCCCC3)[nH]c2c1 | 81.9% | 51.3% | 78.2% | 57.8% | 52.6% | 25.3% | 63.2% | 50.2% | -60.1% (active) | -73.9% (active) | 65.2% | -11.7% (active) | -83.7% (active) | 11.2% | 42.2% | 58.3% | -30% (active) | -72.4% (active) | -77.8% (active) | -86.9% (active) |
| CCSc1ccnc(N)n1 | 120% | 101% | 106% | 94% | 113% | 98% | 105% | 118% | 98.3% | 125% | 105% | 121% | 86.3% | 104% | 125% | 93.9% | 105% | 105% | 102% | 112% |
| CCOC(=O)c1nnn(Cc2cc(=O)oc3ccc(O)cc23)c1C | 101% | 99.6% | 105% | 102% | 99.3% | 103% | 97.1% | 98.6% | 103% | 105% | 115% | 103% | 103% | 105% | 113% | 108% | 97.7% | 102% | 105% | 100% |
| COC1C(O)CC(OC2CC(OC3CC(O[C@@H]4C(=O)c5c(cc6cc(OC7CC(OC8CC(O)C(O)C(C)O8)C(O)C(C)O7)c(C)c(O)c6c5O)CC4[C@H](OC)C(=O)C(C)=O)OC(C)C3O)OC(C)C2O)OC1C (stereo not given in full) | -23.8% (active) | -10.8% (active) | -8.5% (active) | -20.1% (active) | 8.4% (active) | -6.32% (active) | -35.4% (active) | 1.9% (active) | 4.33% (active) | -47.6% (active) | 10.4% | 2.1% (active) | -30.6% (active) | 6.75% (active) | -56.3% (active) | 2.33% (active) | 0.867% (active) | -20.8% (active) | -23.4% (active) | -34.4% (active) |
| CCN(CC)CCCNc1cc(OC)c(OC)c2cccnc12 | 7.1% (active) | 110% | 85.1% | 58.3% | 23.4% | 84.7% | 20.9% | 56.4% | 43.4% | 98.4% | 90.3% | 66.2% | 90.3% | 74.2% | 113% | 66.1% | 79.5% | 55.7% | 67% | 48% |
| Nc1cc(C(=O)O)cc(-n2c(O)c(C=C3N=c4ccccc4=N3)sc2=S)c1 | 92.6% | 85.4% | 99.2% | 100% | 98% | 81.6% | 92.7% | 104% | 102% | 103% | 111% | 116% | 96.9% | 89.4% | 112% | 97.6% | 101% | 97.3% | 102% | 97.9% |
| COCCn1cc(-c2csc(-c3c[nH]c4ccc(F)cc34)n2)c2cccnc21 | 34.8% | 57.5% | 63.2% | 44% | 15.1% | 38% | -11.7% (active) | 22.1% | 40.4% | 11.5% | 64.6% | 8.38% (active) | 45% | 27.5% | 65% | 46.5% | 16.1% | 46.8% | 36.5% | 13.2% |
| COc1ccc2[nH]cc(-c3nonc3-c3c[nH]c4ccc(Br)cc34)c2c1 | 54.1% | 74.8% | 50.5% | 33.8% | 8.13% (active) | 54% | 8.48% (active) | 35.3% | 61.4% | 32.1% | 43.8% | 7.68% (active) | 70.4% | 5.3% (active) | 76.7% | 47% | 26.1% | 56.3% | 64.2% | 31.8% |
| N#Cc1c(-c2ccc(Cl)cc2)nc(NN=Cc2ccc[nH]2)nc1N1CCOCC1 | 92.4% | 61.8% | 95.4% | 41.6% | 36.7% | 68.9% | 8.32% (active) | 54.4% | 23.9% | 81.6% | 84.2% | 44.2% | 88.9% | 79.7% | 63.1% | 46.2% | 58.4% | 33.4% | 101% | 105% |
| COc1nc(/C=C\Nc2ccc3c(c2)OCCOCCOCCOCCO3)nc(OC)n1 | 85.7% | 103% | 90.5% | 109% | 97.3% | 95.7% | 109% | 99.2% | 97.7% | 109% | 97.2% | 101% | 85% | 91.2% | 100% | 92.8% | 91.2% | 96.9% | 105% | 96.4% |
| N#Cc1ccc(O)c(C2=NCC(c3ccc(-c4ccccc4)cc3)O2)c1 (stereo not given) | 27.8% | 29.8% | 33% | 2.79% (active) | 1.31% (active) | 35% | -8.42% (active) | 2.62% (active) | 20.1% | 1.08% (active) | 30.5% | 7.82% (active) | 17.4% | 25% | 42.2% | 19.7% | 19.4% | -9.06% (active) | 13.2% | -16.6% (active) |
| Fc1ccc(/C=C/[C@@H]2C[C@@H](F)CCO2)cc1 | 104% | 101% | 82.1% | 105% | 99.7% | 73.6% | 91% | 106% | 94.4% | 102% | 113% | 64.2% | 99.7% | 98.2% | 96.4% | 104% | 94.8% | 103% | 93.9% | 85.5% |
| O=[N+]([O-])c1ccccc1Nc1ccc2ccccc2c1 | 97.7% | 97.1% | 108% | 82.7% | 84.4% | 82.9% | 87.8% | 47.8% | 83.5% | 72.5% | 107% | 84.8% | 106% | 91.9% | 133% | 95.5% | 98.3% | 97% | 92.8% | 91.3% |
| O=C1Nc2ccccc2/C1=N/N1C(=O)CN(CCCl)C1=O | 100% | 95.1% | 101% | 97.5% | 102% | 110% | 89.7% | 104% | 101% | 112% | 119% | 97.5% | 107% | 117% | 115% | 102% | 99.6% | 105% | 96.6% | 107% |
